The test system of one assay is MCF10A. As to the kind of experiment: perturbation Mahalanobis distance of morphological profile vs DMSO controls (Mahalanobis distance (SD units)); higher = stronger morphological change, active = 7 or more. The conditions noted are these: screen batch: Batch1_Mahalanobis_Distance; 72 h. On the procedure:
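MCF10A cells were seeded onto drugs dispensed acoustically into 384-well plates, using one dose per drug chosen from its human peak plasma concentration, and incubated for 72 h at 37 °C. Cells were stained for DNA, tubulin and mitochondria and imaged; 78 CellProfiler features were extracted, plate-normalised and compared with DMSO wells.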
Take `CNC1(C)C2CCC(C2)C1(C)C` (configuration not stated) [Mecamylamine] (3.6 µM): the “perturbation Mahalanobis distance” value was 2.25 (inactive).
Same read-out and setting: the same measure for `CCS(=O)(=O)CCn1c([N+](=O)[O-])cnc1C` [Tinidazole] (192.9 µM): 2.45 (inactive).
Still for that read-out and setting: for `NCCc1ccc(O)c(O)c1` [Dopamine] (2.5 µM) the value was 4.23 (inactive); for `OCCN(CCO)c1nc(N2CCCCC2)c2nc(N(CCO)CCO)nc(N3CCCCC3)c2n1` [Dipyridamole] (19.8 µM), 2.41 (inactive).
Same read-out and setting: for `COc1cc(C(=O)NS(=O)(=O)c2ccccc2C)ccc1Cc1cn(C)c2ccc(NC(=O)OC3CCCC3)cc12` [Zafirlukast] (0.26 µM) the value was 2.19 (inactive).
Consider `OC(CCCN1CCCCC1)(c1ccccc1)c1ccccc1` [Diphenidol] (2.6 µM), for which the “perturbation Mahalanobis distance” value was 2.49 (inactive).
The same measure, in the same setting: for `CN(C)[C@@H]1C(O)=C(C(N)=O)C(=O)[C@@]2(O)C(O)=C3C(=O)c4c(O)cccc4[C@@](C)(O)[C@H]3C[C@@H]12` [Tetracycline] (45 µM) the value was 4.19 (inactive); for `NNC(=O)c1ccncc1` [Isoniazid] (73.5 µM), 6.37 (inactive); for `COc1cnc(NS(=O)(=O)c2ccc(N)cc2)nc1` [Sulfameter] (322.8 µM), 6.64 (inactive).
The same measure, in the same setting: for `C#C[C@]1(O)CC[C@H]2[C@@H]3CCC4=CC(=O)CC[C@@H]4[C@H]3CC[C@@]21CC` [Levonorgestrel] (0.24 µM) the value was 3.22 (inactive).
Take `O=c1[nH]cc(F)c(=O)[nH]1` [5-Fluorouracil] (2.5 µM): the “perturbation Mahalanobis distance” value was 7.34 (active).
For the molecule `C[C@@H]1CCC2[C@@H](C)[C@@H](O)O[C@@H]3OC4(C)CC[C@@H]1[C@@]23OO4` (some centres not stated) [Dihydroartemisinin] (13.2 µM), the “perturbation Mahalanobis distance” value was 10.7 (active).
As for `CCN1CC(CCN2CCOCC2)C(c2ccccc2)(c2ccccc2)C1=O` (configuration not stated) [Doxapram] (66 µM), the “perturbation Mahalanobis distance” value was 2.26 (inactive).
Same read-out and setting: the same measure for `O=C(C1CCCCC1)N1CC(=O)N2CCc3ccccc3C2C1` (configuration not stated) [Praziquantel] (3.2 µM): 3.15 (inactive).
Same read-out and setting: the same measure for `N=c1nc(N2CCCCC2)cc(N)n1O` [Minoxidil] (6 µM): 6.53 (inactive); for `CN(C)CCCC1(c2ccc(F)cc2)OCc2cc(C#N)ccc21` (configuration not stated) [Citalopram] (3.1 µM): 2.77 (inactive); for `CN(C)c1nc(N(C)C)nc(N(C)C)n1` [Altretamine] (98.9 µM): 2.75 (inactive).
As to `CN(C)C(=N)N=C(N)N` [Metformin] (38.4 µM), the “perturbation Mahalanobis distance” value was 1.76 (inactive).
Same read-out and setting: for `CC(=O)S[C@@H]1CC2=CC(=O)CC[C@]2(C)[C@H]2CC[C@@]3(C)[C@@H](CC[C@@]34CCC(=O)O4)[C@H]12` [Spironolactone] (3 µM) the value was 3.75 (inactive); for `CCCCc1oc2ccc(NS(C)(=O)=O)cc2c1C(=O)c1ccc(OCCCN(CCCC)CCCC)cc1` [Dronedarone] (1.3 µM), 3.58 (inactive).
Take `CCCCCCCN(CC)CCCC(O)c1ccc(NS(C)(=O)=O)cc1` (configuration not stated) [Ibutilide] (0.08 µM): the “perturbation Mahalanobis distance” value was 2.16 (inactive).
Still for that read-out and setting: the same measure for `COCCCOc1cc(C[C@@H](C[C@H](N)[C@@H](O)C[C@H](C(=O)NCC(C)(C)C(N)=O)C(C)C)C(C)C)ccc1OC` [Aliskiren] (2.5 µM): 2.96 (inactive); for `OC(c1cc(C(F)(F)F)nc2c(C(F)(F)F)cccc12)C1CCCCN1` (configuration not stated) [Mefloquine] (23.8 µM): 13.3 (active).
Still for that read-out and setting: the same measure for `C#CCN(C)Cc1ccccc1` [Pargyline] (1.9 µM): 3.93 (inactive); for `CCn1cc(C(=O)O)c(=O)c2cc(F)c(N3CCNCC3)nc21` [Enoxacin] (62.4 µM): 7.28 (active).
Still for that read-out and setting: for `Nc1ccc(C(=O)O)c(O)c1` [4-Aminosalicylic Acid] (130.6 µM) the value was 12.9 (active).
Take `c1ccc(CC2=NCCN2)cc1` [Tolazoline] (25 µM): the “perturbation Mahalanobis distance” value was 2.21 (inactive).
On the same count and under the same terms, the same measure for `CC(C)C1CCC(C(=O)N[C@H](Cc2ccccc2)C(=O)O)CC1` (some centres not stated) [Nateglinide] (66.1 µM): 2.59 (inactive).

Staying with this assay, now noted: screen batch: Batch2_Mahalanobis_Distance; 72 h.
As to `Nc1ccc(O)c(C(=O)O)c1` [Mesalazine] (39.2 µM), the “perturbation Mahalanobis distance” value is 2.94 (inactive).
As to `Cc1c(OCC(F)(F)F)ccnc1CS(=O)c1nc2ccccc2[nH]1` (configuration not stated) [Lansoprazole] (23 µM), the “perturbation Mahalanobis distance” value is 8.49 (active).
Still for that read-out and setting: for `O=c1ncnc2[nH][nH]cc1-2` [Allopurinol] (139.6 µM) the value was 2.89 (inactive); for `COc1cc(N)c(Cl)cc1C(=O)NC1CCN(CCCOc2ccc(F)cc2)CC1OC` (configuration not stated) [Cisapride] (0.85 µM), 2.99 (inactive); for `CCOC(=O)C(C)(C)Oc1ccc(Cl)cc1` [Clofibrate] (325.5 µM), 2.81 (inactive).
Still for that read-out and setting: the same measure for `CCC(=O)NCC[C@@H]1CCc2ccc3c(c21)CCO3` [Ramelteon] (0.13 µM): 2.59 (inactive); for `NNc1nncc2ccccc12` [Hydralazine] (15.6 µM): 3.91 (inactive); for `Cc1ncc([N+](=O)[O-])n1CCO` [Metronidazole] (58.4 µM): 2.36 (inactive).
Still for that read-out and setting: for `C[N+](C)(C)CCOC(=O)CCC(=O)OCC[N+](C)(C)C` [Succinylcholine Chloride] (12.65 µM) the value was 2.84 (inactive); for `Nc1nnc(-c2cccc(Cl)c2Cl)c(N)n1` [Lamotrigine] (54.6 µM), 2.9 (inactive).
For `CO[C@H]1/C=C/O[C@@]2(C)Oc3c(C)c(O)c4c(c3C2=O)C2=NC3(CCN(CC(C)C)CC3)NC2=C(NC(=O)/C(C)=C\C=C\[C@H](C)[C@H](O)[C@@H](C)[C@@H](O)[C@@H](C)[C@H](OC(C)=O)[C@@H]1C)C4=O` [Rifabutin] (0.89 µM), the “perturbation Mahalanobis distance” value is 3.99 (inactive).
On the same count and under the same terms, for `CNC1(C)C2CCC(C2)C1(C)C` (configuration not stated) [Mecamylamine] (3.6 µM) the value was 3.11 (inactive); for `CCS(=O)(=O)CCn1c([N+](=O)[O-])cnc1C` [Tinidazole] (192.9 µM), 2.69 (inactive).
Same read-out and setting: for `NCCc1ccc(O)c(O)c1` [Dopamine] (2.5 µM) the value was 4.04 (inactive); for `OCCN(CCO)c1nc(N2CCCCC2)c2nc(N(CCO)CCO)nc(N3CCCCC3)c2n1` [Dipyridamole] (19.8 µM), 3.01 (inactive).
Still for that read-out and setting: for `COc1cc(C(=O)NS(=O)(=O)c2ccccc2C)ccc1Cc1cn(C)c2ccc(NC(=O)OC3CCCC3)cc12` [Zafirlukast] (0.26 µM) the value was 1.99 (inactive); for `OC(CCCN1CCCCC1)(c1ccccc1)c1ccccc1` [Diphenidol] (2.6 µM), 3.04 (inactive); for `CN(C)[C@@H]1C(O)=C(C(N)=O)C(=O)[C@@]2(O)C(O)=C3C(=O)c4c(O)cccc4[C@@](C)(O)[C@H]3C[C@@H]12` [Tetracycline] (45 µM), 2.42 (inactive).
For the molecule `NNC(=O)c1ccncc1` [Isoniazid] (73.5 µM), the “perturbation Mahalanobis distance” value was 2.59 (inactive).
As to `COc1cnc(NS(=O)(=O)c2ccc(N)cc2)nc1` [Sulfameter] (322.8 µM), the “perturbation Mahalanobis distance” value is 3.67 (inactive).
Still for that read-out and setting: the same measure for `C#C[C@]1(O)CC[C@H]2[C@@H]3CCC4=CC(=O)CC[C@@H]4[C@H]3CC[C@@]21CC` [Levonorgestrel] (0.24 µM): 2.71 (inactive); for `O=c1[nH]cc(F)c(=O)[nH]1` [5-Fluorouracil] (2.5 µM): 16.5 (active).
For `C[C@@H]1CCC2[C@@H](C)[C@@H](O)O[C@@H]3OC4(C)CC[C@@H]1[C@@]23OO4` (some centres not stated) [Dihydroartemisinin] (13.2 µM), the “perturbation Mahalanobis distance” value is 16.7 (active).
Still for that read-out and setting: the same measure for `CCN1CC(CCN2CCOCC2)C(c2ccccc2)(c2ccccc2)C1=O` (configuration not stated) [Doxapram] (66 µM): 2.47 (inactive).
As for `O=C(C1CCCCC1)N1CC(=O)N2CCc3ccccc3C2C1` (configuration not stated) [Praziquantel] (3.2 µM), the “perturbation Mahalanobis distance” value is 3.64 (inactive).
On the same count and under the same terms, the same measure for `N=c1nc(N2CCCCC2)cc(N)n1O` [Minoxidil] (6 µM): 2.8 (inactive); for `CN(C)CCCC1(c2ccc(F)cc2)OCc2cc(C#N)ccc21` (configuration not stated) [Citalopram] (3.1 µM): 2.43 (inactive).
Same read-out and setting: for `CN(C)c1nc(N(C)C)nc(N(C)C)n1` [Altretamine] (98.9 µM) the value was 3.12 (inactive); for `CN(C)C(=N)N=C(N)N` [Metformin] (38.4 µM), 1.8 (inactive).
On the same count and under the same terms, the same measure for `CC(=O)S[C@@H]1CC2=CC(=O)CC[C@]2(C)[C@H]2CC[C@@]3(C)[C@@H](CC[C@@]34CCC(=O)O4)[C@H]12` [Spironolactone] (3 µM): 5.83 (inactive); for `CCCCc1oc2ccc(NS(C)(=O)=O)cc2c1C(=O)c1ccc(OCCCN(CCCC)CCCC)cc1` [Dronedarone] (1.3 µM): 2.07 (inactive).
As for `CCCCCCCN(CC)CCCC(O)c1ccc(NS(C)(=O)=O)cc1` (configuration not stated) [Ibutilide] (0.08 µM), the “perturbation Mahalanobis distance” value is 2.06 (inactive).
For `COCCCOc1cc(C[C@@H](C[C@H](N)[C@@H](O)C[C@H](C(=O)NCC(C)(C)C(N)=O)C(C)C)C(C)C)ccc1OC` [Aliskiren] (2.5 µM), the “perturbation Mahalanobis distance” value is 2.64 (inactive).
Same read-out and setting: the same measure for `OC(c1cc(C(F)(F)F)nc2c(C(F)(F)F)cccc12)C1CCCCN1` (configuration not stated) [Mefloquine] (23.8 µM): 17.1 (active).
Turning to `C#CCN(C)Cc1ccccc1` [Pargyline] (1.9 µM), the “perturbation Mahalanobis distance” value is 3.63 (inactive).
Still for that read-out and setting: the same measure for `CCn1cc(C(=O)O)c(=O)c2cc(F)c(N3CCNCC3)nc21` [Enoxacin] (62.4 µM): 4.85 (inactive).
As for `Nc1ccc(C(=O)O)c(O)c1` [4-Aminosalicylic Acid] (130.6 µM), the “perturbation Mahalanobis distance” value was 13.9 (active).
With `c1ccc(CC2=NCCN2)cc1` [Tolazoline] (25 µM), the “perturbation Mahalanobis distance” value was 2.33 (inactive).
The same measure, in the same setting: for `CC(C)C1CCC(C(=O)N[C@H](Cc2ccccc2)C(=O)O)CC1` (some centres not stated) [Nateglinide] (66.1 µM) the value was 3.16 (inactive).

Values taken from the supplement of paper PMC6853941.
